# Sampled rows, rich in hits. Any-hit rate of the full collection: about 9.9%.
# SW480 rereplic: DNA re-replication induction in SW480 cells | SW480 DNA re-replication, Hoechst DNA content imaging, 48 h | 340,000 compounds, 1.8% hits | AID 624297 | Potency, µM (top dose mostly 46.1 µM), without a hit: at the top dose re-replication activation, most hits filed as activators; note: potency is the fitted concentration of half-maximal effect; % of control where 0% means no effect; nearly all actives have a fitted effect of over 55% in size
#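 Hoechst fluorescence of nuclei (405 nm excitation, 500-530 nm emission) measured by plate-scanning imager after 48 hr compound exposure at 37 C; re-replication scored as increased number of nuclei with elevated intensity.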
# KB-3-1 tox: KB-3-1 parental cell cytotoxicity | KB-3-1 viability, CellTiter-Glo ATP luminescence, 72 h | Potency, µM (top dose mostly 46.1 µM), most hits filed as cytotoxic | 400,000 compounds, 1.4% hits | AID 1347075; note: potency is the fitted concentration of half-maximal effect; % is set by controls: 0 for no effect and ±100 for the full control effect; nearly all actives have a fitted effect of over 60% in size
#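 Parental KB-3-1 viability, qHTS format: 72 h compound exposure, 37 °C; CellTiter-Glo; media-only wells and DMSO plates as controls; concentration-effect fits on corrected data.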
# KB-V1 MDR tox: KB-V1 MDR subline cytotoxicity | KB-V1 MDR cells viability, CellTiter-Glo, 72 h | Potency, µM (highest dose often 46.1 µM), usual class: cytotoxic | 400,000 compounds, 3.4% hits; note: potency is the fitted concentration of half-maximal effect; % is set by controls: 0 for no effect and ±100 for the full control effect; nearly all actives have a fitted effect of over 60% in size
#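 Drug-selected KB-V1 cells, grown in DMEM lacking phenol red with 10% FBS, receive compound titrations; after three days at 37 degrees C, surviving cell ATP is quantified by CellTiter-Glo luminescence and responses normalized and curve-fitted.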
# IL-1B inflam inh: inflammasome signaling inhibition, IL-1 beta readout. THP-1 LPS/ATP IL-1B secretion, AlphaLISA, 16 h; stronger effect = lower value. AID 743279. activity change, % at 57.5 µM. 360,000 compounds, 4.7% hits; in the data active = activity change below about -50%; inconclusive = mostly about -30% to -49%; note: % is set by controls: 0 for no effect and ±100 for the full control effect
#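 THP-1 cells pretreated 1 hr with compounds (up to 57.5 uM final), then stimulated with LPS (250 ng/mL final) plus ATP (1.25 mM final); secreted IL-1B measured by AlphaLISA after 16 hr, decreased signal indicating inhibition.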
# MCF10A rereplic: DNA re-replication induction in MCF 10a cells; MCF 10A DNA re-replication, Hoechst nuclear intensity, 48 h; Potency, µM (titrated, usually from 46.1 µM), inactives show at the top dose activity, positive = re-replication, most hits filed as activators; 350,000 compounds, 2.9% hits; note: potency is the fitted concentration of half-maximal effect; % of control where 0% means no effect; nearly all actives have a fitted effect of over 50% in size
# * hit, by the source's call; i = inactive; ? = inconclusive; nt = not tested or not shown; ! = a repeat was not active. Unless noted, calls come from the whole dose curve; as a rule, active = well fitted curve in the direction sought with a large enough effect; inconclusive = small, poorly fitted or top-dose-only effect, or another doubt; inactive = no such curve, though single readings can be large; an effect the other way counts as inactive or inconclusive.
SMILES,SW480 rereplic,KB-3-1 tox,KB-V1 MDR tox,IL-1B inflam inh,MCF10A rereplic
Cc1ccc(N=Cc2nc(-c3ccc(C)cc3)oc2O)cc1,?,i,i,-20,6.5µM*
Cc1[nH]nc(-c2ccc(O)cc2O)c1-c1nc2ccccc2s1,-1%,i,i,-82*,17%
COc1ccc(C=CC(=O)c2ccc([N+](=O)[O-])cc2)cc1,-3%,i,i,0,-8%
CC(C)=CC(=O)OCC(=O)Nc1ccc(SC(F)F)cc1,8%,i,i,-10,1%
O=S(=O)(c1ccc(S(=O)(=O)N2CCCC2)cc1)N1CCCCCC1,-5%,i,i,23,1%
CCOc1cc(/C=C2\C(=O)ON=C2c2ccccc2)cc(Br)c1O,?,?,?,-104*,9.2µM*
COc1ccccc1-n1c(C)nc2cc(C(=O)NCCN3CCOCC3)ccc21,3.7µM*,i,?,0,-9%
CN(Cc1ccc(C(F)(F)F)cc1)C(=O)c1ccc(Oc2ccccc2)cc1,-2%,?,i,-20,16µM*
CCOc1ccc2oc(C(=O)NCc3ccccc3CN3CCCC3)c(C)c2c1,?,?,i,-57*,?
Cn1c(=O)c(C(=O)c2ccc(S(C)(=O)=O)c(Cl)c2Cl)c(O)c2ccccc21,2%,i,i,22,1%
CC(C)C[C@H](N)c1nnc(SCc2ccc(Cl)cc2Cl)o1,nt,i,?,nt,nt
CN(C)c1ccc(/C=C/c2nccc3ccccc23)cc1,nt,i,i,nt,nt
O=C(O)C1CCN(C(=O)c2ccccc2N2C(=O)[C@@H]3Cc4c([nH]c5ccccc45)C(c4cccc(Cl)c4)N3C2=O)CC1 (stereo partly drawn),-3%,i,?,10,?
COc1ccc(NC(=O)CN(C)C(=O)CCSc2ccc(F)cc2)cc1,0%,i,?,9,8%
O=C(NCCCN1CCOCC1)C(=O)N/N=C/c1c(Cl)cccc1Cl,-11%,i,i,0,-4%
CCOc1ccc(C(=O)N2CCC(c3ccncc3)CC2)cc1,nt,?,i,nt,nt
COc1cc(NC(=O)c2ccccc2F)c(OC)cc1NC(=O)CN1CCCCC1,-18%,i,i,-57*,?
NS(=O)(=O)c1ccc(CCNC(=S)NC(=O)c2ccccc2Br)cc1,-3%,i,i,32,4%
CC(Sc1nnc2ccccn12)C(=O)Nc1ccc(Cl)cn1 (stereo not drawn),-2%,i,i,12,-10%
Cc1ccc(C(=O)Oc2ccccc2N2C(=O)C3CCC(C)CC3C2=O)cc1 (stereo not drawn),-14%,i,i,0,0%
Cc1cc(=O)n2c3ccccc3n(CC(O)CN3CCCC3)c2c1C#N (stereo not drawn),10%,i,?,-65*,?
O=C1N/C(=N\N=C\c2cccs2)SC1Cc1cccc(Cl)c1 (stereo not drawn),?,?,?,15,2.9µM*
O=C1NC(Cc2ccc(O)cc2)c2nc3ccc(F)cc3c(=O)n2-c2cc(Cl)ccc21 (stereo not drawn),0%,i,i,0,-6%
Cc1nc2[nH]c(=S)n(C)c(=O)c2nc1C,26µM*,i,i,18,0%
COc1ccc(CN(C)CC2CCCN(CCc3ccccc3C)C2)cc1O (stereo not drawn),16%,i,i,-52*,7%
SMILES,SW480 rereplic,KB-3-1 tox,KB-V1 MDR tox,IL-1B inflam inh,MCF10A rereplic
CSc1nc(COC(=O)NC(C)C)c(COC(=O)NC(C)C)n1Cc1ccccc1,nt,i,i,10,nt
C[C@H]1CN([C@@H](C)CO)C(=O)Cc2cc(NC(=O)CCC(F)(F)F)ccc2O[C@H]1CN(C)Cc1ccc(-c2ccccc2)cc1,-5%,?,?,-2,?
C[C@@H](NC(=O)c1nc[nH]c1C(=O)NCCCCCNC(=O)OC(C)(C)C)c1ccccc1,-1%,i,?,7,-9%
CC1CCN(C(=S)Nc2ccc(SC(F)F)cc2)CC1,-5%,i,i,-17,-2%
CCOc1ccccc1C(=O)N(Cc1cc(OC)c(OC)c(OC)c1)c1ccccn1,nt,i,?,nt,nt
COc1cccc(C(NC(C)=O)c2nc(-c3cccc(C#N)c3)cs2)c1 (stereo not drawn),nt,i,i,-74*,nt
CCOC(=O)c1ccc(NC(=S)N2CCSC2c2ccc(Cl)cc2)cc1 (stereo not drawn),-1%,i,?,19,?
O=C(CSc1ccccn1)Nc1nonc1[N+](=O)[O-],2%,?,10µM*,-99*,7%
COc1ccc(OCc2cc(/C=N\NC(=O)c3ccccc3)ccc2OC)cc1,15µM*,6.5µM*,?,42,8.2µM*
COc1ccc(CCNC2CC(=O)N(CCc3ccc(OC)c(OC)c3)C2=O)cc1OC (stereo not drawn),-5%,i,18µM*,-3,-2%
COc1ccc(C(=O)Nc2cc(-c3ccccc3)nn2-c2ccccc2F)cc1,5%,i,i,?,?
O=C1CN2CCC1C/C2=C\c1ccnc2c(Cl)cccc12 (stereo not drawn),-2%,i,i,9,23%
COc1ccc([C@H]2CC(=O)C=C(c3cccc(C(C)C)c3)C2)cc1OC,4%,?,?,-51*,?
COC(=O)c1c(NC(=O)c2ccco2)sc2c1C(C(=O)OC)CC2 (stereo not drawn),15%,i,18µM*,-13,23%
COc1ccc(CCNC(=O)c2ccccc2NC(=O)C2=C(C)OCCS2)cc1OC,?,i,?,0,-4%
COC(=O)c1ccc(NC(=O)CCCN2C(=O)NC(C)(C)C2=O)cc1,-467%,i,i,2,18%
Cc1ccc(-c2cc(C(F)(F)F)n3nc(C(=O)Nc4ccc(Cl)c(C(F)(F)F)c4)cc3n2)cc1,nt,i,i,nt,nt
COc1cccc(C2Nc3cc(Cl)c(S(N)(=O)=O)cc3S(=O)(=O)N2)c1 (stereo not drawn),-7%,i,i,1,-2%
O=C(c1ccccc1Br)N1CCn2c1nc1ccccc12,-15%,i,i,-5,3.7µM*
CCOCCCn1c(=O)c(NC(=O)c2ccc(OCC)cc2)c2n(c1=S)CCCCC2,6%,i,8.2µM*,19,0%
CCCN(C(=O)c1cccs1)c1nnc(-c2ccncc2)s1,0%,i,i,-50*,-5%
CN(CCOc1ccc(Br)cc1)CC(O)COc1ccc(C#N)cc1 (stereo not drawn),?,?,i,-87*,-1%
CCC(C)(C)n1nnnc1C(c1cc2ccc(OC)cc2[nH]c1=O)N1CCc2ccccc2C1 (stereo not drawn),?,?,i,-65*,15%
Cc1ccc(S(=O)(=O)NC(C(=O)Oc2cc3oc(=O)cc(C)c3cc2Cl)C(C)C)cc1 (stereo not drawn),10%,i,i,-21,4%
O=C(c1ccco1)N1CCN(c2nc(C3CC3)nc3sc4c(c23)CCCC4)CC1,-2%,i,21µM*,0,-5%
O=C(CSc1nc(=O)[nH]c2c1CCCC2)Nc1cc(C(F)(F)F)cc(C(F)(F)F)c1,-5%,i,?,16,4%
